From PubChem BioAssay AID504527 (The Scripps Research Institute Molecular Screening Center, 2011)
The source made the active and inactive calls.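 The calls were made as follows: active = two or more serine hydrolases at least half inhibited, plus every target band half blocked in a general-probe test; inactive = under two enzymes half blocked, or any target band not.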

Assay: general off-target profile by competitive ABPP – fluorescence, gel-based ABPP, powder samples, selectivity assay for PAFAH2 inhibitor project, late-stage follow-up (AID 504527)
Settings: BW5147 murine T-cell proteome, FP-Rh fluorescence, competitor FP-biotin, probe test compound; non-competed targets by FP-biotin, at 20 µM, stronger effect = lower value

SMILES	count of non-competed proteins	outcome
C#CCOCCOCCOCCN(Cc1ccccc1)C(=O)n1ncc(-c2ccccc2)n1	0	active
C#CCOCCOCCOCCN(Cc1ccccc1)C(=O)n1nccn1	0	active
C#CCOCCOCCOCCN(Cc1ccccc1)C(=O)n1nc2cccnc2n1	3	inactive
